One may read the cell viability as a read-out of living cells in per cent, often relative to untreated cells.

Counter-ions that a name gives are not always drawn.

The first assay concerns MOLM14. In words: cell viability relative to vehicle control; higher = less cytotoxic. The conditions noted are these: 10 µM; SRSF2 genotype: SRSF2 P95H/wt. In a few lines: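 Mutant clones made by CRISPR editing and their isogenic wild-type counterparts, from four leukaemia lines, were exposed to a single 10 µM dose of each library compound for 48 h. The supernatant was then removed and CellTiter-Glo luminescence was read. Viability was reported as percent of the on-plate vehicle control.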
Regarding `C[C@H](Nc1ncnc2[nH]cnc12)c1cc2ccc(F)cc2nc1-c1ccccn1`, the cell viability came out at 69.2%.
Still for that read-out and setting: to `CC1(C)[C@@H](O[C@H]2O[C@H](C(=O)O)[C@@H](O)[C@H](O)[C@H]2O[C@@H]2O[C@H](C(=O)O)[C@@H](O)[C@H](O)[C@H]2O)CC[C@]2(C)[C@H]3C(=O)C=C4[C@@H]5C[C@@](C)(C(=O)O)CC[C@]5(C)CC[C@@]4(C)[C@]3(C)CC[C@@H]12` [Dipotassium glycyrrhizinate] belongs 103%; to `O=C(NC1(c2ccccc2)CC1)c1c(CN2CCC(N3CCCCC3)CC2)c(-c2cccc(C(F)(F)F)c2)nc2cc(Br)ccc12`, 64.9%; to `O=c1cc(-c2ccc(O)cc2)oc2cccc(O)c12` [4',5-Dihydroxyflavone], 64.3%.
Same read-out and setting: the value for `C[C@@H]1CC[C@H]2C(C)(C)[C@H]3C[C@@]12CC[C@@]3(C)O` [Cedrol] was 104%; that for `N#Cc1cc2cc(CN3CCC(Nc4ncnc5sc(CC(F)(F)F)cc45)CC3)ccc2[nH]1` was 22.6%; that for `CCC(CC)(NC(=O)C(C)C)C(=O)N[C@@H](CCCN=C(N)N)C(=O)NC1(C(=O)NC(c2ccc(F)cc2)c2ccc(F)cc2)CCCC1` was 93.4%.
Still for that read-out and setting: to `CNCCc1ccccn1` [Betahistine] belongs 101%.
As to `O=C(O)c1ccc(O)cc1` [4-Hydroxybenzoic acid], the cell viability was found to be 98.4%.
Still for that read-out and setting: to `CC(C)C(=O)Nc1ccc([N+](=O)[O-])c(C(F)(F)F)c1` [Flutamide (Eulexin)] belongs 96.8%.

The same assay, now with this note: 10 µM; SRSF2 genotype: SRSF2 wt/wt.
With `O=C(Nc1cccc(Cl)c1)Nc1ncc(CCNc2ncnc3ccsc23)s1` [SNS-314 Mesylate], the cell viability was found to be 12.8%.
Still for that read-out and setting: the value for `O=C(c1cn(Cc2cncn2Cc2ccc(Br)cc2)cc1-c1cccc2ccccc12)N1CCOCC1` was 39.1%.
`COc1cc(N2CCN(C)CC2)ccc1Nc1nccc(-c2cn(C)c3cnccc23)n1`: the cell viability was determined as 1.65%.
Still for that read-out and setting: to `O=c1c(-c2ccc(O)cc2)coc2cc(O[C@@H]3O[C@H](CO)[C@@H](O)[C@H](O)[C@H]3O)ccc12` [Daidzin] belongs 104%; to `COc1nc(C)cnc1NS(=O)(=O)c1cccnc1-c1ccc(-c2nnco2)cc1` [Zibotentan (ZD4054)], 97.5%; to `Nc1ccc(-c2cccc(C(=O)Nc3cnc4nc(N5CCOCC5)oc4c3)n2)cn1`, 87.5%.
The same measure, in the same setting: to `C[C@@H]1CC[C@@]2(OC1)O[C@H]1C[C@H]3[C@@H]4CC=C5C[C@@H](O[C@@H]6O[C@H](CO)[C@@H](O)[C@H](O)[C@H]6O)CC[C@]5(C)[C@H]4CC[C@]3(C)[C@H]1[C@@H]2C` [Trillin] belongs 93.2%; to `CCCC(C)NC(=O)c1ccc(Cl)c(Cl)c1` (stereo not drawn), 103%; to `C[C@@H]1C/C=C/C=C/C=C/C=C/[C@H](O[C@@H]2O[C@H](C)[C@@H](O)[C@H](N)[C@@H]2O)C[C@@H]2O[C@](O)(C[C@@H](O)C[C@H]3O[C@@H]3/C=C/C(=O)O1)C[C@H](O)[C@H]2C(=O)O` [Natamycin], 104%.
With `CN1CCN(c2ccc(Nc3ncc4cc(C#N)c(=O)n(C5CCCC5)c4n3)cc2)CC1`, the cell viability was 16.4%.
Still for that read-out and setting: the value for `COc1ccc(-c2oc3c(CC=C(C)C)c(O[C@@H]4O[C@H](CO)[C@@H](O)[C@H](O)[C@H]4O)cc(O)c3c(=O)c2O[C@@H]2O[C@@H](C)[C@H](O)[C@@H](O)[C@H]2O[C@@H]2O[C@@H](C)[C@H](O)[C@@H](O)[C@H]2O)cc1` [Epmedin C] was 105%.
Still for that read-out and setting: to `CC1=C(CC[C@@H](C)CO[C@@H]2O[C@H](CO)[C@@H](O)[C@H](O)[C@H]2O)O[C@H]2C[C@H]3[C@@H]4CC=C5C[C@@H](O[C@@H]6O[C@H](CO)[C@@H](O[C@@H]7O[C@@H](C)[C@H](O)[C@@H](O)[C@H]7O)[C@H](O)[C@H]6O[C@@H]6O[C@@H](C)[C@H](O)[C@@H](O)[C@H]6O)CC[C@]5(C)[C@H]4CC[C@]3(C)[C@@H]12` [Pseudoprotodioscin] belongs 101%; to `O=C(NC[C@H](O)CN1CCc2ccccc2C1)c1cc(NC2COC2)ncn1`, 92.6%.
The same measure, in the same setting: to `CCCc1cc(C)[nH]c(=O)c1CNC(=O)c1cc(-c2ccc(N3CCN(C)CC3)nc2)nc2c1cnn2C(C)C` belongs 78.5%; to `Cc1cc(NS(=O)(=O)c2ccc(N)cc2)nc(C)n1` [sulfaisodimidine], 106%.
Consider `Cn1cnc(-c2cc3nccc(Oc4ccc(NC(=S)NC(=O)Cc5ccccc5)cc4F)c3s2)c1`, for which the cell viability is 15.3%.
The same measure, in the same setting: to `Fc1ccc(C(c2ccc(F)cc2)N2CCN(C/C=C/c3ccccc3)CC2)cc1` [Flunarizine 2HCl] belongs 60.7%.
Still for that read-out and setting: to `CNc1cccc(CCOc2ccc3c(c2)CN(CC(F)(F)F)C(=O)[C@H](CC(=O)O)C3)n1` belongs 98.6%.

For the origin of these results see the supplement of paper PMC10981050.
